Results reported in PubChem BioAssay (NCI).
About 83,000 compounds went through this panel and 20% of them were active in at least one assay; those are over-represented in the sample as a whole.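 Single-concentration screen, 48 h exposure, 96-well plates. Endpoint: percent growth. Below 10 = active.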 Active and inactive are the calls of the source.

What was measured:
Test in all cases: NCI-60 one-dose screen, 48 h (100 = growth as untreated, 0 = no growth, -100 = all killed)
Conditions in all cases: 10 µM
DU-145 prostate = test system: DU-145 prostate
K-562 leukemia = test system: K-562 leukemia
MALME-3M melanoma = test system: MALME-3M melanoma
MDA-MB-231 breast = test system: MDA-MB-231 breast
RXF 393 renal = test system: RXF 393 renal
SF-268 CNS = test system: SF-268 CNS
SF-295 CNS = test system: SF-295 CNS
SF-539 CNS = test system: SF-539 CNS
UACC-257 melanoma = test system: UACC-257 melanoma
M14 melanoma = test system: M14 melanoma

Measured: growth

CCOc1ccc(I)cc1
inactive: DU-145 prostate 105% | K-562 leukemia 119% | MALME-3M melanoma 108% | MDA-MB-231 breast 102% | RXF 393 renal 107% | SF-268 CNS 96.4% | SF-295 CNS 113% | SF-539 CNS 97.8% | UACC-257 melanoma 104%

CC(C)OC(C(=O)O)c1ccccc1 (stereo not given)
inactive: DU-145 prostate 113% | K-562 leukemia 124% | MALME-3M melanoma 133% | MDA-MB-231 breast 99.3% | RXF 393 renal 117% | SF-268 CNS 104% | SF-295 CNS 138% | SF-539 CNS 102% | UACC-257 melanoma 116%

CCCC1(c2ccccc2)NC(=O)NC1=O (stereo not given)
inactive: DU-145 prostate 108% | K-562 leukemia 135% | MALME-3M melanoma 121% | MDA-MB-231 breast 95.2% | RXF 393 renal 109% | SF-268 CNS 98.3% | SF-295 CNS 122% | SF-539 CNS 100% | UACC-257 melanoma 108%

O=C(O)CSCSCC(=O)O
inactive: DU-145 prostate 111% | K-562 leukemia 97.8% | MALME-3M melanoma 105% | MDA-MB-231 breast 107% | RXF 393 renal 97% | SF-268 CNS 110% | SF-295 CNS 96.6% | SF-539 CNS 98.3%

CCCCCCCCOC(=O)c1ccccn1
inactive: DU-145 prostate 102% | K-562 leukemia 115% | MALME-3M melanoma 117% | MDA-MB-231 breast 95.2% | RXF 393 renal 116% | SF-268 CNS 97.6% | SF-295 CNS 133% | SF-539 CNS 96.9% | UACC-257 melanoma 107%

COc1ccc(C(C)C=O)cc1 (stereo not given)
inactive: DU-145 prostate 109% | K-562 leukemia 104% | MALME-3M melanoma 133% | MDA-MB-231 breast 110% | RXF 393 renal 139% | SF-268 CNS 114% | SF-295 CNS 115% | SF-539 CNS 99% | UACC-257 melanoma 117%

O=C(c1ccc(Cl)cc1)c1ccccc1Cl
inactive: DU-145 prostate 123% | K-562 leukemia 96.8% | MALME-3M melanoma 103% | MDA-MB-231 breast 101% | RXF 393 renal 93.3% | SF-268 CNS 111% | SF-295 CNS 92.3% | SF-539 CNS 89% | UACC-257 melanoma 93.6%

CCCCCCCCO
inactive: DU-145 prostate 104% | K-562 leukemia 101% | MALME-3M melanoma 106% | MDA-MB-231 breast 118% | RXF 393 renal 106% | SF-268 CNS 108% | SF-295 CNS 108% | SF-539 CNS 97.4% | UACC-257 melanoma 101% | M14 melanoma 105%

CC(=O)OCCC(C)CCC=C(C)C (stereo not given)
inactive: DU-145 prostate 107% | K-562 leukemia 98.5% | MALME-3M melanoma 114% | MDA-MB-231 breast 98.1% | RXF 393 renal 116% | SF-268 CNS 97.2% | SF-295 CNS 106% | SF-539 CNS 99.1% | UACC-257 melanoma 106%

COc1cc(C2NC(=O)C(C#N)=C(Nc3cccc(C)c3)S2)ccc1O (stereo not given)
inactive: DU-145 prostate 122% | K-562 leukemia 93.8% | MALME-3M melanoma 108% | MDA-MB-231 breast 99.2% | RXF 393 renal 103% | SF-268 CNS 109% | SF-295 CNS 101% | SF-539 CNS 90.4%
active: UACC-257 melanoma -2.62%

O=C(CN1CCNCC1)N1CCOCC1
inactive: DU-145 prostate 130% | K-562 leukemia 97.5% | MALME-3M melanoma 96.3% | MDA-MB-231 breast 110% | RXF 393 renal 123% | SF-268 CNS 110% | SF-295 CNS 102% | SF-539 CNS 99.5% | UACC-257 melanoma 109%

O/N=C/c1ccc(O)cc1O
inactive: DU-145 prostate 112% | K-562 leukemia 105% | MALME-3M melanoma 109% | MDA-MB-231 breast 105% | RXF 393 renal 112% | SF-268 CNS 105% | SF-295 CNS 107% | SF-539 CNS 104% | UACC-257 melanoma 87.7%

S=c1nn[nH]c2ccccc12
inactive: DU-145 prostate 120% | K-562 leukemia 99% | MALME-3M melanoma 148% | MDA-MB-231 breast 93.4% | RXF 393 renal 114% | SF-268 CNS 110% | SF-295 CNS 113% | SF-539 CNS 105% | UACC-257 melanoma 108% | M14 melanoma 102%

CC(C)C(C#N)(C(C)C)C(C)C
inactive: DU-145 prostate 111% | K-562 leukemia 114% | MALME-3M melanoma 92.9% | MDA-MB-231 breast 104% | RXF 393 renal 115% | SF-268 CNS 98.1% | SF-295 CNS 103% | SF-539 CNS 104% | UACC-257 melanoma 96%

Cc1ccc(C(=O)c2ccccc2)c(C)c1
inactive: DU-145 prostate 104% | K-562 leukemia 125% | MALME-3M melanoma 120% | MDA-MB-231 breast 97.8% | RXF 393 renal 116% | SF-268 CNS 102% | SF-295 CNS 136% | SF-539 CNS 98.9% | UACC-257 melanoma 112%

CC1(C)N=C(N)N=C(N)N1c1ccc(Cl)cc1
active: SF-295 CNS 4.05%
inactive: DU-145 prostate 55.2% | K-562 leukemia 20.1% | MALME-3M melanoma 63.4% | MDA-MB-231 breast 69% | RXF 393 renal 71% | SF-268 CNS 36.6% | SF-539 CNS 22.7% | UACC-257 melanoma 64%
